# Assay outcomes as filed in PubChem BioAssay.
# This is a sample that favours compounds with a hit; in the whole collection about 9.4% have one here.
# HttQ103 aggreg = mutant huntingtin aggregation inhibition; 1.1% of 220,000 active; Potency, µM (doses to about 46.1 µM), without a hit: at the highest dose activity change, negative = inhibition, actives largely listed as inhibitors; PC12 HttQ103-GFP aggregates, Acumen cytometry, 40 h; note: potency is the fitted concentration of half-maximal effect; % is set by controls: 0 for no effect and ±100 for the full control effect; nearly all actives have a fitted effect of over 60% in size
#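 Inducible Q103 Huntingtin exon 1–GFP PC12 line, 1500 cells/well in phenol red free DMEM with 5% equine and 5% calf serum. Tebufenozide 100 nM induced expression; compounds titrated; aggregates quantified by cytometry.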
# HPGD block = blocks human HPGD enzyme activity. P15428. purified HPGD, NADH fluorescence kinetic, PGE2 substrate. Potency, µM, inactives show at the highest dose activity change, negative = inhibition, actives largely listed as inhibitors. 4.3% of 150,000 active. AID 894; active = well fitted inhibition curve with a large enough effect, not every such curve was filed as active; inconclusive = small, poorly fitted or top-dose-only effect, or another doubt; inactive = no such curve, though single readings can be large or run the other way; note: potency is the fitted concentration of half-maximal effect; % is set by controls: 0 for no effect and ±100 for the full control effect
# Target sequence (P15428 whole entry, looked up): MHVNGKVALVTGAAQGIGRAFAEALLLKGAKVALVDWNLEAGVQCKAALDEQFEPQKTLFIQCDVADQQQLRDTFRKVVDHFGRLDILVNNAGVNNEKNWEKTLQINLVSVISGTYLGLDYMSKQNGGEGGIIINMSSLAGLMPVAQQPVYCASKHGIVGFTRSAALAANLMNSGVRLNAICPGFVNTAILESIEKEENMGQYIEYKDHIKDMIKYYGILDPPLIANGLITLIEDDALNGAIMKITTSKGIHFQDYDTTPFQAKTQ
#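 NADH formation kinetics: reaction with 30 uM PGE2 and 1 mM NAD+ (final), 20 nM enzyme, Tris-HCl pH 8 with Tween 20, after 15 min compound preincubation at room temperature. Fluorescence change, last versus first of five reads.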
# HTT ATP protect = Huntington cell model cytoprotection by ATP luminescence; PC12 HTT-Q103 induced, cytoprotection, ATP luminescence, 40 h; Potency, µM (top dose mostly 56.4 µM), for inactives: cytoprotection (ATP increase), most hits filed as activators; 0.14% of 230,000 active; note: potency is the fitted concentration of half-maximal effect; % of control where 0% means no effect; nearly all actives have a fitted effect of over 45% in size
#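 Readout: ATPlite luminescence (ATP level). Model: stable PC12, inducible Htt exon1 Q103-GFP. Inducer: tebufenozide, 100 nM final. Compounds: dose series. No G418 in medium.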
# IMPase Li cell = IMPase inhibition in cells with lithium potentiation | CHO-M1 cells, IP1 TR-FRET (IP-One), carbachol + lithium | 0.35% of 210,000 active | Potency, µM (titrated, usually from 59.4 µM), inactives show top-dose activity, negative = IMPase inhibition, actives largely listed as inhibitors;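 note: IP1 builds up when IMPase is blocked and the TR-FRET signal falls; potency is the fitted concentration of half-maximal effect; plate controls were basal vehicle for no effect and high inhibitor control for full effect; nearly all actives have a fitted effect of over 50% in size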
#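 CHO cells stably expressing M1 receptor (2000/well, cultured 16–30 h) treated 30 min at 37C with compound plus low lithium. Cytosolic IP1 by TR-FRET (665/620 ratio and 620 channel) after 10 min lysis; AC50 by Hill fit.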
# ALDH1A1 block = inhibitors of human aldehyde dehydrogenase 1A1. P00352. Purified ALDH1A1, NADH fluorescence, propionaldehyde substrate. Potency, µM (titrated, usually from 75.3 µM), inactives show top-dose activity, negative = inhibition, hits mostly inhibitors. 7.3% of 220,000 active; active = well fitted inhibition curve with a large enough effect, not every such curve was filed as active; inconclusive = small, poorly fitted or top-dose-only effect, or another doubt; inactive = no such curve, though single readings can be large or run the other way;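 note: potency is the fitted concentration of half-maximal effect; plate controls were no enzyme wells and a reference inhibitor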
# Target sequence (P00352 whole entry, looked up): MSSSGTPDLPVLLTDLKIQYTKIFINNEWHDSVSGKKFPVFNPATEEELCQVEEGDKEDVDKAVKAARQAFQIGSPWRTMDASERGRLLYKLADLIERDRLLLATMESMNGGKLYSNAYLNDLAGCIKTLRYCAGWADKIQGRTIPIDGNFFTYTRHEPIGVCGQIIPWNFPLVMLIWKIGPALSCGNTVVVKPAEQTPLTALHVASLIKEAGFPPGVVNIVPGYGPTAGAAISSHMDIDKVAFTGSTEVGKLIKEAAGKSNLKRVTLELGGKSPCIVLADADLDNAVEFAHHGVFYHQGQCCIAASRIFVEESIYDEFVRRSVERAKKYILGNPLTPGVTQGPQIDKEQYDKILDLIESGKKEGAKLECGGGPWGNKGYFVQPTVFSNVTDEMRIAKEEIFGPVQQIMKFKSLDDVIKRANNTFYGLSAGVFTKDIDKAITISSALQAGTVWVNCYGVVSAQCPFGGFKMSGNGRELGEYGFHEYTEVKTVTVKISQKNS
# IMPase cell inh = IMPase inhibition in cells | CHO-M1 cells, IP1 accumulation, HTRF TR-FRET ratio | AID 901 | inhibition (IP1 accumulation), % at 46.1 µM | 120,000 tested, under 10 active | P97697; active = well fitted curve in the direction sought with a large enough effect in the signal ratio, not every such curve was filed as active; inconclusive = small, poorly fitted or top-dose-only effect, or a change in a side signal; inactive = no such curve, though single readings can be large or run the other way; the % refers to the signal ratio;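 note: cells stimulated with carbachol in lithium chloride buffer; plate controls were DMSO basal wells for no effect and reference inhibitor wells for full effect; higher means more IMPase inhibition seen as more IP1 and lower FRET ratio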
#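 Seeded CHO-M1 cells were dosed with compound at up to 46 uM, stimulated with carbachol for 30 min, then lysed in IP-One detection reagents. Higher IP1 lowers the TR-FRET signal.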
# * = called active by the depositor; ? = inconclusive; . = no result given; [ ] = another dose, or the depositor's remark. Unless noted, calls come from the whole dose curve; as a rule, active = well fitted curve in the direction sought with a large enough effect; inconclusive = small, poorly fitted or top-dose-only effect, or another doubt; inactive = no such curve, though single readings can be large; an effect the other way counts as inactive or inconclusive.
SMILES,HttQ103 aggreg,HPGD block,HTT ATP protect,IMPase Li cell,ALDH1A1 block,IMPase cell inh
O=C(Oc1cccc(C(=S)N2CCCCC2)c1)c1ccccc1,6.6%,.,-4.8%,0.1%,2.51µM*,.
COC(=O)C1=C(C)NC(=O)/C1=C\c1cc(C)n(-c2ccccc2C)c1C,18.2%[9.22 µM],-13.2%,5.4%,26.4%[38.3 µM],?,6.1
COCCNC(=O)c1onc(CSc2ccc(C(C)C)cc2)c1C(=O)O,-11.1%,15.8µM*,13.4%,-4.9%[38.3 µM],0.4%,13.3
CCOC(=O)c1sc(NC(=O)C(C)Oc2ccc(OC)cc2)c(C(=O)OCC)c1C (configuration not stated),.,.,.,.,.,-16.4
COc1cccc(NC(=O)CSc2nc3c(c(-c4ccco4)c2C#N)CCCC3)c1,16.9%,-21.1%,?,11.2µM*,?,3.2
O=C(Cc1ccccc1)NC(=S)Nc1ccc2oc(-c3ccccc3)nc2c1,-9.6%,?,-1.8%[10 µM],16.4%,22.4µM*,-12.2
Cc1cc(Cl)cc(Cl)c1CNc1c([N+](=O)[O-])c(=O)oc2ccccc12,-7.4%,?,5.9%[10 µM],12.5%,10µM*,.
COc1ccc(/C=N/N=C2/NC(=O)CC(C(=O)O)S2)cc1 (configuration not stated),-6.4%,-11.6%,27.7%[10 µM],1.8%,9.1%,.
Cn1nc(-c2ccc(N3CCCCC3)c(NC(=O)c3ccco3)c2)c2ccccc2c1=O,?,-28.5%,-4.2%[10 µM],10.2%,31.6µM*,17.1
Cc1ccc(OCc2nc(-c3ccccn3)no2)c(Br)c1,?,17.8µM*,-116.6%,-0.5%[38.3 µM],?,0.5
COC(=O)CNC(=O)C1(CC(C)C)C=CCN1C(C)=O (configuration not stated),.,-3.2%,-6.5%,-12.4%,7.4%,.
O=c1oc2ccccc2c(NCc2ccccc2)c1[N+](=O)[O-],-10.1%,25.1µM*,-0.4%[10 µM],-6.2%,11.2µM*,.
Cc1ccnc(NC(c2ccsc2)c2ccc3ccc(C)nc3c2O)c1 (configuration not stated),7.6%[9.22 µM],.,-19.3%[1.9 µM],15.0%,25.1µM*,.
O=S(=O)(CCC(F)=C(F)F)c1nnnn1C1CCCCC1,.,-7.5%,3.98µM*,0.0%,18.2%,.
COc1ccc(-n2nc3c(c2NC(=O)c2ccc(S(=O)(=O)N4CCOCC4)cc2)CS(=O)C3)cc1 (configuration not stated),-12.9%,.,-2.1%,2.5%,2.51µM*,.
COc1cc(/C=N/NC(=O)c2cccnc2)ccc1OS(=O)(=O)c1cc(C)ccc1C,10.0%,-15.4%,4.4%[10 µM],21.4%,-6.3%,.
CC1=C(C(=O)Nc2ccc(Cl)cc2)C(C(C)C)n2nc(SCc3cccc(C)c3)nc2N1 (configuration not stated),.,.,.,.,.,-19.0
Cc1ccccc1N=Nc1c(C)[nH]n(-c2ccccc2)c1=O,-9.4%[9.22 µM],.,-4.4%[10 µM],4.7%,3.6%,.
Cc1ccc(C)c(N(CC(=O)NCCSCc2ccco2)S(C)(=O)=O)c1,13.7%,-13.8%,-9.1%[10 µM],-3.6%[38.3 µM],3.55µM*,-21.6
COc1ccccc1CNc1ccnc(-c2ccccc2OC)n1,.,.,6.6%,13.9%,-1.9%,.
C=CCn1c(COc2ccccc2)nnc1SCC(=O)N/N=C/c1cc(Cl)ccc1O,7.94µM*,-23.9%,-35.7%,-15.2%[38.3 µM],0.8%,-6.3
CCOCCCn1c(=N)c(S(=O)(=O)c2ccc(C)cc2)cc2c(=O)n3cccc(C)c3nc21,.,.,.,.,.,6.3
O=C(CSCc1c(F)cccc1Cl)NCCSCc1ccco1,9.5%[9.22 µM],.,-35.8%,-2.7%,?,.
COc1ccc(N(CC(=O)N2CCCCC2)S(=O)(=O)c2ccc(OC)c(OC)c2)cc1,.,.,.,.,.,-6.3
CCC1Oc2ccc(C)cc2N(CC(=O)N(Cc2cccnc2)Cc2ccc(C)o2)C1=O (configuration not stated),?,28.2µM*,-17.2%[10 µM],26.3%[38.3 µM],3.16µM*,3.2
SMILES,HttQ103 aggreg,HPGD block,HTT ATP protect,IMPase Li cell,ALDH1A1 block,IMPase cell inh
CCc1ccc(C(=O)NCC2COc3ccccc3O2)o1 (configuration not stated),-3.8%,17.8µM*,-8.7%[10 µM],0.3%[38.3 µM],-9.7%,21.7
CCNc1ncc2nc(-c3ccc(OC)cc3)c(=O)n(CCOC)c2n1,.,.,-4.9%,?,?,.
CCOc1cccc(C(=O)NC(=S)Nc2cccnc2)c1,-6.9%,-12.2%,35.1%[10 µM],5.2%,?,.
CC12C=C(/C=C/c3ccc(Br)cc3)C(C)(C1)[C@H](c1ccc(Br)cc1)CC2=O (some centres not stated),.,-3.9%,?,22.2%,1.8%,.
COc1ccc2[nH]cc(CCNc3nc(-c4cccc(C#N)c4)nc4ccccc34)c2c1,.,.,-254.6%,11.8%,?,.
O=C(O)c1ccccc1N[C@H](c1ccccc1)c1ccc2cccnc2c1O,.,?,-5.8%[10 µM],14.9%,?,.
O=C(NC(=S)Nc1ccc(C(=O)N2CCOCC2)cc1)c1ccc([N+](=O)[O-])cc1,16.9%,0.708µM*,-15.8%,4.1%[38.3 µM],10µM*,-5.5
COc1cc2c(cc1O)CC[C@@H]1[C@@H]2CC[C@@]2(C)[C@H](O)CC[C@H]12,.,.,-41.8%[1.9 µM],.,.,3.8
CCCCc1ccc(NC(=O)CN2NS(=O)(=O)c3ccccc3C2=O)cc1,21.9%,-7.2%,-12.7%,35.2%[38.3 µM],3.98µM*,-0.1
CC(C)(C)C(=O)NC(=S)N1CCc2ccccc21,-2.6%,.,-16.9%,9.3%,11.2µM*,.
O=C(CCl)Nc1ccccc1Sc1ccccc1,-2.2%[9.22 µM],-7.8%,5.1%,7.5%[38.3 µM],3.98µM*,3.5
CNCC(O)c1cccc(O)c1 (configuration not stated),.,-12.5%,-6.2%,0.4%,7.3%,.
O=C1C2=C(Nc3ccccc3SC2c2ccccc2C(F)(F)F)c2ccccc21 (configuration not stated),.,.,.,.,.,-4.9
CC(=O)Nc1nc(-c2ccc3c(c2)CCN3S(C)(=O)=O)cs1,10.8%[9.22 µM],.,25.0%[10 µM],-2.9%,?,.
O=C1CN(C(=O)CSc2nc3cc(Cl)ccc3c(=O)n2Cc2ccccc2)c2ccccc2N1,-15.6%,-17.0%,-1.1%[10 µM],-2.6%,7.94µM*,?
O=C(CNCc1ccco1)Nc1ccc(N2CCCCCC2)cc1,18.5%,.,2.4%,13.7%,35.5µM*,.
CCOc1ccc(/C(O)=C2/C(=O)C(=O)N(CCOCCO)C2c2cccnc2)cc1 (configuration not stated),5.4%,-3.9%,-5.6%,11.2µM*,-0.3%,?
COc1cccc(N2C(=O)C3CCCN3C2c2ccc(N(C)C)cc2)c1 (configuration not stated),11.4%,-12.4%,-16.5%,4.0%[38.3 µM],1µM*,5.1
